Reference: PubChem BioAssay (NCATS)
Where “and” joins values, the source holds several entries; their conditions need not be identical. Identical values can stand only once. Inconclusive results are not listed. Calls of active or inactive are those of the source. Calls come from the whole dose curve; as a rule, active = well fitted curve in the direction sought with a large enough effect; inconclusive = small, poorly fitted or top-dose-only effect, or another doubt; inactive = no such curve, though single readings can be large; an effect the other way counts as inactive or inconclusive.

Columns and labels:
[1] = test system: Zika virus NS2B-NS3 protease (linked construct); experiment: Primary screen NINDS Rhodamine qHTS for Zika virus inhibitors (AID 1347160); note: nearly all actives have a fitted effect of over 55% in size; note: potency is the fitted concentration of half-maximal effect
Procedure, shortened: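 Each compound, titrated, sat 15 min with 25 nM linked protease before 1.5 microM Rhodamine110 substrate went in. Fluorescence gain over the next 15 min, in pH 8.0 Tris with Tween 20, gave Hill-fitted curves.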

[2] = Primary qHTS for inhibitors of nuclear receptor binding SET domain protein 2 (NSD2) in an isogenic RCH-ACV NSD2 p.E1099K mutant (9B) (AID 1645876); note: nearly all actives have a fitted effect of over 70% in size; note: potency is the fitted concentration of half-maximal effect
[3] = Primary qHTS for inhibitors of nuclear receptor binding SET domain protein 2 (NSD2) in an RCH-ACV wild type WT cells (2C) (AID 1645877); note: nearly all actives have a fitted effect of over 70% in size; note: potency is the fitted concentration of half-maximal effect
[4] = biological target: Luciferin 4-monooxygenase (Photinus pyralis) (UniProt P08659); experiment: Primary firefly luciferase (FLuc) qHTS assay for identification of artifact compounds. (AID 1845220); note: nearly all actives have a fitted effect of over 60% in size; note: potency is the fitted concentration of half-maximal effect
Procedure, shortened: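 Enzymatic FLuc inhibition assay: compounds pre-exposed to luciferin/ATP (10 uM each) for 15 min, then purified P. pyralis enzyme at 10 nM added. Read-out: luminescence at 5 min.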

[5] = Primary fluorescence-based thiol-reactive (MSTI) qHTS assay for identification of artifact compounds. (AID 1845221); note: nearly all actives have a fitted effect of over 65% in size; note: potency is the fitted concentration of half-maximal effect
Procedure, shortened: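 First, 4 uM MSTI in 2% DMSO/PBS pH 7.4 was dispensed; next, compounds were added; then plates sat 1 h at room temperature without light. Finally, emission at 598 nm was recorded.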

[6] = Primary redox qHTS assay for identification of artifact compounds. (AID 1845223)
Procedure, shortened: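 Redox-cycling detection via DTT (250 uM final) oxidation coupled to Amplex Red (25 uM)/HRP (250 mU/mL) in HBSS. 15 min preincubation plus 30 min after DTT, room temperature. Ex/Em 525/598 nm; 4-parameter Hill fit against DMSO and 10 uM DA3003.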

[7] = test system: C33A; experiment: Primary qHTS to identify gynecologic anti-cancer compounds using libraries of approved drugs and bioactive compounds (AID 1345084); conditions: Gynecologic cancer cell panel viability, ATPlite luminescence, 48 h; series mostly up to 57.5 µM; note: nearly all actives have a fitted effect of over 55% in size; note: potency is the fitted concentration of half-maximal effect
Procedure, shortened: (§1)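 48 h compound exposure at 37 C, 5% CO2; five-point qHTS. ATPlite luminescence readout of cell ATP.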

[8] = test system: CAOV3; experiment: as above; conditions: Gynecologic cancer cell panel viability, ATPlite luminescence, 48 h; series mostly up to 57.5 µM
Procedure, shortened: as §1

[9] = test system: CASKI; experiment: as above; conditions: Gynecologic cancer cell panel viability, ATPlite luminescence, 48 h; series mostly up to 57.5 µM
Procedure, shortened: as §1

[10] = test system: Es-2; experiment: as above; conditions: Gynecologic cancer cell panel viability, ATPlite luminescence, 48 h; series mostly up to 57.5 µM
Procedure, shortened: as §1

[11] = test system: HeLa; experiment: as above; conditions: Gynecologic cancer cell panel viability, ATPlite luminescence, 48 h; series mostly up to 57.5 µM
Procedure, shortened: as §1

[12] = test system: Hek293T; experiment: as above; conditions: Gynecologic cancer cell panel viability, ATPlite luminescence, 48 h, control line for the selectivity index; series mostly up to 57.5 µM
Procedure, shortened: as §1

[13] = test system: JEG-3; experiment: as above; conditions: Gynecologic cancer cell panel viability, ATPlite luminescence, 48 h; series mostly up to 57.5 µM
Procedure, shortened: as §1

[14] = test system: OV90; experiment: as above; conditions: Gynecologic cancer cell panel viability, ATPlite luminescence, 48 h; series mostly up to 57.5 µM
Procedure, shortened: as §1

[15] = test system: Tov-21-G; experiment: as above; conditions: Gynecologic cancer cell panel viability, ATPlite luminescence, 48 h; series mostly up to 57.5 µM
Procedure, shortened: as §1

[16] = test system: Tov112D; experiment: as above; conditions: Gynecologic cancer cell panel viability, ATPlite luminescence, 48 h; series mostly up to 57.5 µM
Procedure, shortened: as §1

[17] = biological target: Calcium and integrin-binding protein 1 (Homo sapiens) (UniProt Q99828); experiment: Primary qHTS for Identification of Calcium Integrin Binding Protein 1 (CIB1) Competitor (AID 1508620);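 note: GST tagged CIB1 binding a fluorescein labelled alphaIIb integrin peptide tracer; top concentration of the series differs between compounds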
Sequence of Calcium and integrin-binding protein 1 (Homo sapiens) (Q99828 whole entry, looked up): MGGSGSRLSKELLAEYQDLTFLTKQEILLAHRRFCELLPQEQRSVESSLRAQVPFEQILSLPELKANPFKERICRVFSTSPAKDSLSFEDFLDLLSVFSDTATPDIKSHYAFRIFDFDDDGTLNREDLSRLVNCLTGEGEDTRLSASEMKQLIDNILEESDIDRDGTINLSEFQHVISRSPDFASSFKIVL
Procedure, shortened: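 Fluorescence polarization competition: GST-tagged CIB1 (1 uM final) preincubated with compound 15 min at room temperature, then FITC-labelled alphaIIb peptide (100 nM final) added. After 15 min at room temperature, polarization read at Ex 480/Em 540.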

[18] = biological target: Glutathione peroxidase 1 (Homo sapiens) (UniProt P07203); experiment: Primary qHTS Assay for Inhibitors of Recombinant Selenoprotein Glutathione Peroxidase 1 (GPX1) (AID 1845191); note: nearly all actives have a fitted effect of over 65% in size
Sequence of Glutathione peroxidase 1 (Homo sapiens) (P07203 whole entry, looked up): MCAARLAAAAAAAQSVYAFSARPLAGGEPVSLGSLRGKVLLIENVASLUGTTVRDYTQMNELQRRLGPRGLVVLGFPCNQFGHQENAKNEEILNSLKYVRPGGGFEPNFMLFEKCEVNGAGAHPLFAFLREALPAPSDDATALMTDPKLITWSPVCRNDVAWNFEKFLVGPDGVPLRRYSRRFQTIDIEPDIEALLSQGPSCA
Procedure, shortened: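 GR-coupled readout: NADPH consumption tracked by fluorescence, ex 340/em 450 nm, at t=0 and after 15 min at RT. Final mix 10 nM GPX1, 1 mM GSH, 0.5 mM CHP, 0.5 mM NADPH, 100 nM GR, 0.01% BSA, following 30 min enzyme–compound preincubation.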

[19] = test system: Nanoluciferase (engineered Oplophorus gracilirostris luciferase); experiment: Primary Nanoluciferase (NLuc) qHTS assay for identification of artifact compounds. (AID 1845222); note: potency is the fitted concentration of half-maximal effect
Procedure, shortened: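 S16 cell supernatant NLuc, 1:55; cpds qHTS; 15 min RT dark; Nano-Glo substrate 1:100, 5 min; luminescence; Hill fit of % inhibition.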

[20] = biological target: Phospholipid hydroperoxide glutathione peroxidase GPX4 (Homo sapiens) (UniProt P36969); experiment: Primary qHTS Assay for Inhibitors of Recombinant Selenoprotein Glutathione Peroxidase 4 (GPX4) (AID 1845192); conditions: outcome: dose series up to 50 µM unless noted; note: nearly all actives have a fitted effect of over 65% in size
Sequence of Phospholipid hydroperoxide glutathione peroxidase GPX4 (Homo sapiens) (P36969 whole entry, looked up): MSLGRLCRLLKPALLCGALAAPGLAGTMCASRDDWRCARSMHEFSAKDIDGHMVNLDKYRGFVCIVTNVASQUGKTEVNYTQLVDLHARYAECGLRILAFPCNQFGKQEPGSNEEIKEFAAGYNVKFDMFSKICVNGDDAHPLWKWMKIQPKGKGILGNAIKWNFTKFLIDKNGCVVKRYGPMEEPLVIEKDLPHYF
Procedure, shortened: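 Steps: GPX4 plus compound, 30 min RT; add GR/GSH/NADPH master mix; start with cumene hydroperoxide; read 340/450 nm fluorescence at 0 and 15 min. Finals were 200 nM GPX4, 1 mM GSH, 0.5 mM CHP, 0.5 mM NADPH, 100 nM GR.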

Measured: Potency

CCCCC(=O)N(Cc1ccc(-c2ccccc2-c2nn[nH]n2)cc1)C(C(=O)O)C(C)C (stereo not given)
not listed: [17] | [18] | [19] | [20]
inactive: all other assays above

CC(=O)Nc1ccc(C(=O)Nc2ccccc2N)cc1
active: [2] 3.55 µM and 3.72 µM | [3] 2.82 µM and 3.72 µM | [14] 3.98 µM
not listed: [10] | [11] | [12] | [13] | [15] | [20]
inactive: all other assays above

CCCCc1nc(C)c(CC(=S)N(C)C)c(=O)n1Cc1ccc(-c2ccccc2-c2nn[nH]n2)cc1
active: [19] 16.9 µM
not listed: [18]
inactive: all other assays above

CCCCc1nc(Cl)c(CO)n1Cc1ccc(-c2ccccc2-c2nnn[nH]2)cc1
not listed: [18] | [19]
inactive: all other assays above

Nc1ccc(N)c([N+](=O)[O-])c1
inactive: [7] | [8] | [9] | [10] | [11] | [12] | [13] | [15] | [16]

CC(C)c1ccc(NC(=O)C(c2ccccc2)N(C)C(=O)Cc2c[nH]c3ccccc23)cc1 (stereo not given)
active: [2] 20.5 µM | [3] 20.5 µM
not listed: [1] | [4] | [8]
inactive: all other assays above

CN(C)CC(=O)Nc1ccc2[nH]c(=O)c3ccccc3c2c1
active: [2] 20.5 µM | [3] 23 µM
not listed: [12] | [15] | [18] | [20]
inactive: all other assays above

CC1=CC(=O)[C@@]2(C(C)C)C[C@@H]12
active: [1] 3.16 µM
not listed: [2] | [3] | [5] | [11] | [12] | [13] | [19]
inactive: all other assays above

COc1ccc(C2(CNC(=O)[C@](C)(Cc3c[nH]c4ccccc34)NC(=O)Nc3ccc([N+](=O)[O-])cc3)CCCCC2)nc1
active: [3] 20.5 µM
not listed: [2]
inactive: all other assays above

CNc1cc(OC)c(C(=O)N[C@@H]2CCN(Cc3ccccc3)[C@@H]2C)cc1Cl
active: [2] 20.5 µM
not listed: [3] | [14] | [18]
inactive: all other assays above

CCC(=O)Nc1cccc(Oc2nc(Nc3ccc(N4CCN(C)CC4)cc3OC)ncc2Cl)c1
active: [2] 16.3 µM | [3] 14.5 µM | [5] 1.89 µM
not listed: [6] | [8] | [15] | [20]
inactive: all other assays above

CC1(C)SC2C(NC(=O)[C@H](NC(=O)N3CCNC3=O)c3ccccc3)C(=O)N2C1C(=O)O (stereo not given in full)
not listed: [1] | [6]
inactive: all other assays above

c1ccc(-c2cnc(Nc3ccc(OCCN4CCCC4)cc3)s2)cc1
active: [2] 9.16 µM | [3] 9.16 µM | [4] 23.9 µM
not listed: [5] | [14] | [15]
inactive: all other assays above

C[C@H](NC(=O)C(C)(C)Oc1ccc(C(F)(F)F)cn1)[C@@H](Cc1ccc(Cl)cc1)c1cccc(C#N)c1
active: [2] 16.3 µM | [3] 20.5 µM
not listed: [11] | [12]
inactive: all other assays above

Cc1c(C(=O)NCCCO)cnn1-c1nc(-c2cccc(C(F)(F)F)c2)cs1
active: [2] 25.8 µM | [3] 25.8 µM
not listed: [6] | [9]
inactive: all other assays above

CN([C@H]1c2cc(OCCCC(F)(F)F)ccc2OC(C)(C)[C@@H]1O)S(C)(=O)=O
not listed: [2] | [3] | [17] | [18] | [20]
inactive: all other assays above
